Publication PMC7862700, “An all-to-all approach to the identification of sequence-specific readers for epigenetic DNA modifications on cytosine”

How the values were obtained:
Experiment in all cases: DAPPL (digital affinity profiling via proximity ligation, sequencing); 10 mM Tris-HCl pH 7.5, 50 mM NaCl, 1 mM DTT, 4% glycerol, room temperature, 30 min; GST-TFs on glutathione beads, 16-mer random dsDNA library, 0.1% formaldehyde crosslink after washing; high values mean tight binding
Conditions in all cases: protein: recombinant; tags: N-terminal GST; dsDNA, one strand shown
[1] = molecular target: T1, FEV (Homo sapiens, UniProt Q99581 1-238)
T1 sequence: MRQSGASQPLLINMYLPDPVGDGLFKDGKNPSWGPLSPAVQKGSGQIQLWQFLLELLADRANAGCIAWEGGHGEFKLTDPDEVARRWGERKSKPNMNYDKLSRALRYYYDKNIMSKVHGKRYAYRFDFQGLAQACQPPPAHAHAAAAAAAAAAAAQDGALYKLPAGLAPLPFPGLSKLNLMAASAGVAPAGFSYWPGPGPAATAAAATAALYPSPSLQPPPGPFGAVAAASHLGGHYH
Procedure, shortened: (§1)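 A tag-only sample was pooled with DNA-barcoded human transcription factors that had been expressed in yeast as GST fusions and captured on glutathione beads. The pools were incubated for 30 min at room temperature with 200 nmole of a random double-stranded 16-mer DNA library in Tris/NaCl/DTT/glycerol buffer, then washed, crosslinked with 0.1% formaldehyde, proximity-ligated (BsaI/T4 ligase, 1 h, 37 °C), PCR-amplified and sequenced on an Illumina NextSeq500. Binding signal is each hexamer's read frequency for a factor divided by its frequency for the tag-only sample.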

[2] = molecular target: ETV5 (Homo sapiens, UniProt P41161 1-510)
Sequence of ETV5 (P41161 whole entry): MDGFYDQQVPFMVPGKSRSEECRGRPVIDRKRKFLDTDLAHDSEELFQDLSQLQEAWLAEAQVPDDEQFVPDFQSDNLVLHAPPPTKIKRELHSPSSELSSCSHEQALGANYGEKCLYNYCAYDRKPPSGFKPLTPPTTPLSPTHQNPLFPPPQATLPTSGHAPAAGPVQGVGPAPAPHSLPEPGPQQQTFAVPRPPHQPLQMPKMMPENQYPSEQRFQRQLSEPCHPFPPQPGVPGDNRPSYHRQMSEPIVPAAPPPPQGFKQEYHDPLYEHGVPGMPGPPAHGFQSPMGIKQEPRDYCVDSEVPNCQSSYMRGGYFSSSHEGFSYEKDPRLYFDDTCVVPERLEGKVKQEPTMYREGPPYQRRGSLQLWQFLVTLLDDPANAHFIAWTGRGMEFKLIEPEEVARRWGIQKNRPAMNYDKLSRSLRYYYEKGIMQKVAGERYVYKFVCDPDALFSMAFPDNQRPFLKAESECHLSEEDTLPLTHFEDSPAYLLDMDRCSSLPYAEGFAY
Procedure, shortened: as §1

[3] = molecular target: T2, SPIC (Homo sapiens, UniProt Q8N5J4 1-248)
T2 sequence: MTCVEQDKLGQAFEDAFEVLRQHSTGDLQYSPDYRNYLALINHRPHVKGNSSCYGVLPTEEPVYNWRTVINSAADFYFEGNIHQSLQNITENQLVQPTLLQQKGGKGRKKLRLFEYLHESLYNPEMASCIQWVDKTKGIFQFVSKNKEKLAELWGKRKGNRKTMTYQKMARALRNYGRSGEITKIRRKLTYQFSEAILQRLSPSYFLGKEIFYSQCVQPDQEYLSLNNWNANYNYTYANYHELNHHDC
Procedure, shortened: as §1

[4] = molecular target: ELF4 (Homo sapiens, UniProt Q99607 1-663)
Sequence of ELF4 (Q99607 whole entry): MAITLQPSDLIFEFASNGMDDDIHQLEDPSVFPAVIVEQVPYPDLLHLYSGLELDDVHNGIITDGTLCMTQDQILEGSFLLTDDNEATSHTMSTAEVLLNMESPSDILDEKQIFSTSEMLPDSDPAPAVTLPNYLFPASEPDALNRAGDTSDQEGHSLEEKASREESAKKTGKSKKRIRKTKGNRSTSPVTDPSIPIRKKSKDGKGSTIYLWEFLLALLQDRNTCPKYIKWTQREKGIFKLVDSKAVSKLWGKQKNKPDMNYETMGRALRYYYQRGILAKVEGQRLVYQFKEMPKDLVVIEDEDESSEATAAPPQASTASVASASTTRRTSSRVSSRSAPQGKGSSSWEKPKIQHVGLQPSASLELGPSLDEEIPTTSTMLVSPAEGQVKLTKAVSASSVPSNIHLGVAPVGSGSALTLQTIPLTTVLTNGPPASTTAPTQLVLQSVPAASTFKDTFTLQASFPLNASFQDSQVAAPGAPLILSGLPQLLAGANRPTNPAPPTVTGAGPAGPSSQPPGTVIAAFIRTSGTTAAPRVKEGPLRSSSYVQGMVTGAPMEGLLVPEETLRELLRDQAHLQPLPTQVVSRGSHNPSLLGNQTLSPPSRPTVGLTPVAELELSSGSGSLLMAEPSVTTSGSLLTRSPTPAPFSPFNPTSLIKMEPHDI
Procedure, shortened: as §1

[5] = molecular target: T3, ELK4 (Homo sapiens, UniProt P28324-2 1-405)
T3 sequence: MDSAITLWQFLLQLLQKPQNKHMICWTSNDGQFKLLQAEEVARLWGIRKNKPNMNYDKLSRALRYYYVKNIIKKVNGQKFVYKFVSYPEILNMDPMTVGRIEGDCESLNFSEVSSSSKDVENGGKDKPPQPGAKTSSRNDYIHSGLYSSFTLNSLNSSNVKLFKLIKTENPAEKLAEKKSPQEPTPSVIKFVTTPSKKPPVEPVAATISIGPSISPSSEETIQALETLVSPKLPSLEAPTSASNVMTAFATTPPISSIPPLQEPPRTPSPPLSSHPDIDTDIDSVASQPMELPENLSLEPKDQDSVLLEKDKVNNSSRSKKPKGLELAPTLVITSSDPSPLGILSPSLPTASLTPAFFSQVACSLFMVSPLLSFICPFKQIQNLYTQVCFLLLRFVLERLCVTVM
Procedure, shortened: as §1

[6] = molecular target: T4, ETV2 (Homo sapiens, UniProt O00321 1-342)
T4 sequence: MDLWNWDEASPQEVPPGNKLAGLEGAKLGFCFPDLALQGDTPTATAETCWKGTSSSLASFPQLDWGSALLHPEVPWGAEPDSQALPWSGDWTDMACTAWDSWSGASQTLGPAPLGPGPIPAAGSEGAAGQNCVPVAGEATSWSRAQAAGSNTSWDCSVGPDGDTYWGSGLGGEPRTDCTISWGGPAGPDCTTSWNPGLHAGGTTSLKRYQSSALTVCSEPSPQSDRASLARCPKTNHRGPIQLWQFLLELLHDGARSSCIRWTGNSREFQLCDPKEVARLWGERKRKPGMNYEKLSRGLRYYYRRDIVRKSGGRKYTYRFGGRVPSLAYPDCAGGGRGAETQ
Procedure, shortened: as §1

[7] = molecular target: T5, ELF3 (Homo sapiens, UniProt P78545 1-371)
T5 sequence: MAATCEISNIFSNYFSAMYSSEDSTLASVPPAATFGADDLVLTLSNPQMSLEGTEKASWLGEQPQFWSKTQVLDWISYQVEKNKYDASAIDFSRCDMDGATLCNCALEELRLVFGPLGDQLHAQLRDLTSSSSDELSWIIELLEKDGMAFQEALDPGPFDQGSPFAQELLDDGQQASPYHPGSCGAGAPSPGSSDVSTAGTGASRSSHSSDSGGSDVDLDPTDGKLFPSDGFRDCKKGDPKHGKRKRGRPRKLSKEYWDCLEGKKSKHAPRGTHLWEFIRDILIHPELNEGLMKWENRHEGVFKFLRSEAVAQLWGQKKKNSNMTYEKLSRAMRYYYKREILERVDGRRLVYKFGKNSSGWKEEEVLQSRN
Procedure, shortened: as §1

[8] = molecular target: CRX (Homo sapiens, UniProt O43186 1-299)
Sequence of CRX (O43186 whole entry): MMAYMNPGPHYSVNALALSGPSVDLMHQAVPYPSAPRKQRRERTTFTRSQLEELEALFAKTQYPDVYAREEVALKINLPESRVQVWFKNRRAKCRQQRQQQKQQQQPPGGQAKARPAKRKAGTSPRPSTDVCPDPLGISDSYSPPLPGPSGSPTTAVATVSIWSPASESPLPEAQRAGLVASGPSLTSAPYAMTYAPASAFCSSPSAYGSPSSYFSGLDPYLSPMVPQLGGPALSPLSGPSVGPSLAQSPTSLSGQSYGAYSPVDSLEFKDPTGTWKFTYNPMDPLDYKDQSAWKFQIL
Procedure, shortened: as §1

[9] = molecular target: ETV1 (Homo sapiens, UniProt P50549 1-477)
Sequence of ETV1 (P50549 whole entry): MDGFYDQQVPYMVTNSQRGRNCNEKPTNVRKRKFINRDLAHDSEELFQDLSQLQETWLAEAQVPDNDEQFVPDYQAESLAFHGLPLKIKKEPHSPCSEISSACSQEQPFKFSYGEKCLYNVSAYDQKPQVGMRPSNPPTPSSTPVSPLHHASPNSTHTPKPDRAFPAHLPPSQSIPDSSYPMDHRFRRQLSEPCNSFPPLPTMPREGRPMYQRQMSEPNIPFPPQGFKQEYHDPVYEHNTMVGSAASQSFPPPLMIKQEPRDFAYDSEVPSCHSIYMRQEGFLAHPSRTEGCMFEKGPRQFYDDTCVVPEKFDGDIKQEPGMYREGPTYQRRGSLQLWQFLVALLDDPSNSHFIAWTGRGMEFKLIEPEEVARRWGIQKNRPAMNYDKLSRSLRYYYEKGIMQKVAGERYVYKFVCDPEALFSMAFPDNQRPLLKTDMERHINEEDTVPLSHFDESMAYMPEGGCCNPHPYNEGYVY
Procedure, shortened: as §1

[10] = molecular target: T6, ERF (Homo sapiens, UniProt P50548 1-548)
T6 sequence: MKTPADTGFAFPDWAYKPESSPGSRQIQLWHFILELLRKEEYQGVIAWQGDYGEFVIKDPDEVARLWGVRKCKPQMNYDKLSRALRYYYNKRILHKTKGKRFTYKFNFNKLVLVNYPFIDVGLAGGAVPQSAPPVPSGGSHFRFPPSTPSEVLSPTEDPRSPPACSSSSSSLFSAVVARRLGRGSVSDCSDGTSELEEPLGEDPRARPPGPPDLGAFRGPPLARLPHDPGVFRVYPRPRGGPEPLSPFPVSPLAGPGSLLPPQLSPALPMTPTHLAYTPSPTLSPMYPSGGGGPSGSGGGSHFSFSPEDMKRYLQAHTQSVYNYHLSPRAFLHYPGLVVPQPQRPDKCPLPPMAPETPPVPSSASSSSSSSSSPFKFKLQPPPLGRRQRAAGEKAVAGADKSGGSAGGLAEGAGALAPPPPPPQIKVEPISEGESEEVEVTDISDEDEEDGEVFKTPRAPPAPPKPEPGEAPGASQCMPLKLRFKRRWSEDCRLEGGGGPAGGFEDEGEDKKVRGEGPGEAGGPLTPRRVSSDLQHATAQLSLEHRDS
Procedure, shortened: as §1

[11] = molecular target: T7, ETV3L (Homo sapiens, UniProt Q6ZN32 1-361)
T7 sequence: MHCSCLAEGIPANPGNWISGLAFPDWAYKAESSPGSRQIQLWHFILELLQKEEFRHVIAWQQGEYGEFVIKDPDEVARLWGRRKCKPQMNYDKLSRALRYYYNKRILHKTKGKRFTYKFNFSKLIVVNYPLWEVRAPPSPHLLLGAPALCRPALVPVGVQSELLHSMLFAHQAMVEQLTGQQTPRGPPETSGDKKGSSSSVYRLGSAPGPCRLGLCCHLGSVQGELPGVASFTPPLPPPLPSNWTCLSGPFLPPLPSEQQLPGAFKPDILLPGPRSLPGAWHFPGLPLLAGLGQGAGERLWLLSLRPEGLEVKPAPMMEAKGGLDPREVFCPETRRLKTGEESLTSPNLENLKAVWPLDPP
Procedure, shortened: as §1

[12] = molecular target: T8, ETS2 (Homo sapiens, UniProt P15036 1-469)
T8 sequence: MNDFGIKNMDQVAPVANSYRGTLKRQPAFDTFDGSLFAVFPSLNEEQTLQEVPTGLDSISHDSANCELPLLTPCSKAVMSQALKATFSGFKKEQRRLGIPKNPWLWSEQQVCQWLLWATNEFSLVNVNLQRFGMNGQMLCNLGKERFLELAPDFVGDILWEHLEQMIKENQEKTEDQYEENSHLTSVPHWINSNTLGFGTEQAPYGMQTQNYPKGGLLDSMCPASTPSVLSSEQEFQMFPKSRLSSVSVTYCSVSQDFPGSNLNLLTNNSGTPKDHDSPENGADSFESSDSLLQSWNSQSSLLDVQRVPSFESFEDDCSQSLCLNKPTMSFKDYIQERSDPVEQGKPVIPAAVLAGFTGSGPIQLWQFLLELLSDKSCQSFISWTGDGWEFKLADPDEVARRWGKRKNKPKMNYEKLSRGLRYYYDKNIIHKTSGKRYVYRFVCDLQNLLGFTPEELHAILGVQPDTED
Procedure, shortened: as §1

[13] = molecular target: T9, SPDEF (Homo sapiens, UniProt O95238 1-335)
T9 sequence: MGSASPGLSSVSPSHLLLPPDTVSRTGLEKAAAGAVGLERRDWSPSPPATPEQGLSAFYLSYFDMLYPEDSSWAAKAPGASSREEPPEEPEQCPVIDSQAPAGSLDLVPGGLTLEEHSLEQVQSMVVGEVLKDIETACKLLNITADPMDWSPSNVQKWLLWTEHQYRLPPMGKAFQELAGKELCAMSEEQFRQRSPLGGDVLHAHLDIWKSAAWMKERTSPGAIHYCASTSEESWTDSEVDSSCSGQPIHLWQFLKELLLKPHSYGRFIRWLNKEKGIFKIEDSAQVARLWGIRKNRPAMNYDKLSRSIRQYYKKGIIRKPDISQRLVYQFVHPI
Procedure, shortened: as §1

[14] = molecular target: T10, ETV7 (Homo sapiens, UniProt Q9Y603 1-341)
T10 sequence: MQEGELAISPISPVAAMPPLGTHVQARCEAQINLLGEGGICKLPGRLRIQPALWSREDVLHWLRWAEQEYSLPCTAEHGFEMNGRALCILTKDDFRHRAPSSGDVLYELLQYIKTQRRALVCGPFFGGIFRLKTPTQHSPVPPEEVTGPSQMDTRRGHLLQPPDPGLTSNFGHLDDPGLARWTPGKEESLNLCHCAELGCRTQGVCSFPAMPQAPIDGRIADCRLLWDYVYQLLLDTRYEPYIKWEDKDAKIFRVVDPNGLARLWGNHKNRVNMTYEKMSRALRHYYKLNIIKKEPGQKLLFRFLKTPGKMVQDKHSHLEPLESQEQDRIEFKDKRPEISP
Procedure, shortened: as §1

[15] = molecular target: T11, ELF5 (Homo sapiens, UniProt Q9UKW6-2 1-255)
T11 sequence: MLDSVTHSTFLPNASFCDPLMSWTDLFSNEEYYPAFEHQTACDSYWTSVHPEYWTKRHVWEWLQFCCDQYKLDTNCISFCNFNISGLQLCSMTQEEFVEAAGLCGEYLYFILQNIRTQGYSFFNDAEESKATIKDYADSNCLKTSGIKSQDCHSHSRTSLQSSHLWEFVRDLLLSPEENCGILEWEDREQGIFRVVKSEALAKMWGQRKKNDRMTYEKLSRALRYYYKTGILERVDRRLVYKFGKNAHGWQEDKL
Procedure, shortened: as §1

[16] = molecular target: T12, ETV3 (Homo sapiens, UniProt P41162-2 1-143)
T12 sequence: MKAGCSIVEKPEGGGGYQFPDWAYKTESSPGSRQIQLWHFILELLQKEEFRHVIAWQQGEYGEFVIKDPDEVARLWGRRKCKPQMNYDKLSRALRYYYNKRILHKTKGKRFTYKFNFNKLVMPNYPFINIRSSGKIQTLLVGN
Procedure, shortened: as §1

[17] = molecular target: ETV6 (Homo sapiens, UniProt P41212 1-452)
Sequence of ETV6 (P41212 whole entry): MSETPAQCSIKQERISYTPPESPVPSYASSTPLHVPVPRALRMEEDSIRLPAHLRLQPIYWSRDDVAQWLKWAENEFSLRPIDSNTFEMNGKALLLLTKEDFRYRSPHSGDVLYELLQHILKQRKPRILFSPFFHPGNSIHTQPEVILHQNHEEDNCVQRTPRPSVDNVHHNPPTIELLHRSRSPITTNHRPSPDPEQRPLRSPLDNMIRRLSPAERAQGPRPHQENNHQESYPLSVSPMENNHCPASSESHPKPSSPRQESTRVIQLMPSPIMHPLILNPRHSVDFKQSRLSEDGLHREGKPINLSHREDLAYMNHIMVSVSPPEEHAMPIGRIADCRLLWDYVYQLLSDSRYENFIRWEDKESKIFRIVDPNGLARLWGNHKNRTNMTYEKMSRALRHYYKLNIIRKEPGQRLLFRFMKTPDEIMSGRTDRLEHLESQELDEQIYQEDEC
Procedure, shortened: as §1

Sequence | binding signal [1] | binding signal [2] | binding signal [3] | binding signal [4] | binding signal [5] | binding signal [6] | binding signal [7] | binding signal [8] | binding signal [9] | binding signal [10] | binding signal [11] | binding signal [12] | binding signal [13] | binding signal [14] | binding signal [15] | binding signal [16] | binding signal [17]
AAAGGG | 1.11 fold enrichment (6-mer frequency, TF over GST control) | 1.21 fold enrichment (6-mer frequency, TF over GST control) | 1.22 fold enrichment (6-mer frequency, TF over GST control) | 1.19 fold enrichment (6-mer frequency, TF over GST control) | 1.1 fold enrichment (6-mer frequency, TF over GST control) | 1.05 fold enrichment (6-mer frequency, TF over GST control) | 1.25 fold enrichment (6-mer frequency, TF over GST control) | 1.08 fold enrichment (6-mer frequency, TF over GST control) | 1.26 fold enrichment (6-mer frequency, TF over GST control) | 1.09 fold enrichment (6-mer frequency, TF over GST control) | 1.09 fold enrichment (6-mer frequency, TF over GST control) | 1.13 fold enrichment (6-mer frequency, TF over GST control) | 1.04 fold enrichment (6-mer frequency, TF over GST control) | 1.09 fold enrichment (6-mer frequency, TF over GST control) | 1.19 fold enrichment (6-mer frequency, TF over GST control) | 1.18 fold enrichment (6-mer frequency, TF over GST control) | 1.1 fold enrichment (6-mer frequency, TF over GST control)
CCTGTA | 1.2 fold enrichment (6-mer frequency, TF over GST control) | 1.26 fold enrichment (6-mer frequency, TF over GST control) | 1.23 fold enrichment (6-mer frequency, TF over GST control) | 1.25 fold enrichment (6-mer frequency, TF over GST control) | 1.16 fold enrichment (6-mer frequency, TF over GST control) | 1.21 fold enrichment (6-mer frequency, TF over GST control) | 1.09 fold enrichment (6-mer frequency, TF over GST control) | 1.04 fold enrichment (6-mer frequency, TF over GST control) | 1.3 fold enrichment (6-mer frequency, TF over GST control) | 1.24 fold enrichment (6-mer frequency, TF over GST control) | 1.22 fold enrichment (6-mer frequency, TF over GST control) | 1.15 fold enrichment (6-mer frequency, TF over GST control) | 1.36 fold enrichment (6-mer frequency, TF over GST control) | 1.21 fold enrichment (6-mer frequency, TF over GST control) | 1.43 fold enrichment (6-mer frequency, TF over GST control) | 1.35 fold enrichment (6-mer frequency, TF over GST control) | 1.18 fold enrichment (6-mer frequency, TF over GST control)
